Measurements: PubChem BioAssay AID1159580 (chemical genetic matrix, 2015)
Among all 5,500 compounds or so, about 2,000 (36%) were called active. About 18% were inconclusive and are not listed. Cut-off read from the data, not from the text of the source: active = normalized growth mostly below about 0.91 (no sharp cut-off); inconclusive = no clear call, values can overlap the other calls; inactive = mostly above about 0.92. The list shows a part of the results.

Experiment: chemical genetic growth profiling, strain panel (AID 1159580);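 note: tested at 20 µM; growth read once vehicle control cultures reached saturation at 30 °C; 1 = growth at the plate median or of vehicle wells; lower values mean less growth of the strain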
Details: S. cerevisiae deletion strains, growth OD
[1] = locus YAR019C, strain CDC15, stronger effect = lower value
[2] = locus YBL105C, strain PKC1, stronger effect = lower value
[3] = locus YBR135W, strain CKS1, stronger effect = lower value
[4] = locus YBR136W, strain MEC1, stronger effect = lower value
[5] = locus YBR160W, strain CDC28, stronger effect = lower value
[6] = locus YDL017W, strain CDC7, stronger effect = lower value
[7] = locus YDL028C, strain MPS1, stronger effect = lower value
[8] = locus YDL101C, strain DUN1, stronger effect = lower value
[9] = locus YDL108W, strain KIN28, stronger effect = lower value
[10] = locus YDL132W, strain cdc53, stronger effect = lower value
[11] = locus YDL214C, strain PRR2, stronger effect = lower value
[12] = locus YDR052C, strain DBF4, stronger effect = lower value
[13] = locus YDR054C, strain cdc34, stronger effect = lower value
[14] = locus YDR226W, strain ADK1, stronger effect = lower value
[15] = locus YDR477W, strain SNF1, stronger effect = lower value
[16] = locus YER123W, strain YCK3, stronger effect = lower value
[17] = locus YER133W, strain GLC7, stronger effect = lower value
[18] = locus YFL009W, strain cdc4, stronger effect = lower value
[19] = locus YFL029C, strain CAK1, stronger effect = lower value
[20] = locus YFR003C, strain YPI1, stronger effect = lower value
[21] = locus YFR019W, strain FAB1, stronger effect = lower value
[22] = locus YFR028C, strain CDC14, stronger effect = lower value
[23] = locus YGR040W, strain KSS1, stronger effect = lower value
[24] = locus YGR052W, strain FMP48, stronger effect = lower value
[25] = locus YGR092W, strain DBF2, stronger effect = lower value
[26] = locus YHR030C, strain SLT2, stronger effect = lower value
[27] = locus YHR079C, strain IRE1, stronger effect = lower value
[28] = locus YHR082C, strain KSP1, stronger effect = lower value
[29] = locus YHR205W, strain SCH9, stronger effect = lower value
[30] = locus YIL147C, strain SLN1, stronger effect = lower value
[31] = locus YJL095W, strain BCK1, stronger effect = lower value
[32] = locus YJL128C, strain PBS2, stronger effect = lower value
[33] = locus YJL157C, strain FAR1, stronger effect = lower value
[34] = locus YJR016C, strain ILV3, stronger effect = lower value
[35] = locus YJR066W, strain TOR1 (second series), stronger effect = lower value
[36] = locus YJR066W, strain TOR1, stronger effect = lower value
[37] = locus YKL048C, strain ELM1, stronger effect = lower value
[38] = locus YKL067W, strain YNK1, stronger effect = lower value
[39] = locus YKL101W, strain HSL1, stronger effect = lower value
[40] = locus YKL193C, strain SDS22, stronger effect = lower value
[41] = locus YKL203C, strain TOR2, stronger effect = lower value
[42] = locus YLR113W, strain HOG1, stronger effect = lower value
[43] = locus YLR133W, strain CKI1, stronger effect = lower value
[44] = locus YLR403W, strain SFP1, stronger effect = lower value
[45] = locus YML070W, strain DAK1, stronger effect = lower value
[46] = locus YMR001C, strain CDC5, stronger effect = lower value
[47] = locus YMR205C, strain PFK2 (second series), stronger effect = lower value
[48] = locus YMR277W, strain FCP1, stronger effect = lower value
[49] = locus YNL006W, strain LST8, stronger effect = lower value
[50] = locus YNL020C, strain ARK1, stronger effect = lower value
[51] = locus YNL161W, strain CBK1, stronger effect = lower value
[52] = locus YNL183C, strain NPR1, stronger effect = lower value
[53] = locus YNL207W, strain RIO2, stronger effect = lower value
[54] = locus YNL222W, strain SSU72, stronger effect = lower value
[55] = locus YNL307C, strain MCK1 (second series), stronger effect = lower value
[56] = locus YOL078W, strain AVO1, stronger effect = lower value
[57] = locus YOL136C, strain PFK27, stronger effect = lower value
[58] = locus YOR061W, strain CKA2, stronger effect = lower value
[59] = locus YOR119C, strain RIO1, stronger effect = lower value
[60] = locus YOR231W, strain MKK1, stronger effect = lower value
[61] = locus YOR329C, strain SCD5, stronger effect = lower value
[62] = locus YPL031C, strain PHO85, stronger effect = lower value
[63] = locus YPL153C, strain RAD53, stronger effect = lower value
[64] = locus YPL204W, strain HRR25, stronger effect = lower value
[65] = locus YPL209C, strain IPL1, stronger effect = lower value
[66] = locus YPL256C, strain CLN2, stronger effect = lower value
[67] = locus YPR025C, strain CCL1, stronger effect = lower value
[68] = locus YPR106W, strain ISR1, stronger effect = lower value
[69] = locus YPR111W, strain DBF20, stronger effect = lower value
[70] = strain NNK1, stronger effect = lower value
[71] = strain TSCII, stronger effect = lower value

Measured: normalized growth

N/C(CSc1ncccc1C(F)(F)F)=N/OC(=O)Nc1cccc(Cl)c1
inactive: [1] 1 | [2] 0.995 | [3] 0.969 | [4] 0.995 | [5] 0.995 | [6] 0.996 | [7] 0.988 | [8] 0.993 | [9] 0.996 | [10] 0.98 | [11] 0.877 | [12] 1 | [13] 0.987 | [14] 0.983 | [15] 0.857 | [16] 0.724 | [17] 0.82 | [18] 0.996 | [19] 0.992 | [20] 0.995 | [21] 0.946 | [22] 0.991 | [23] 0.881 | [24] 0.793 | [25] 0.836 | [27] 0.788 | [28] 0.946 | [29] 0.875 | [30] 0.995 | [31] 0.618 | [32] 0.967 | [33] 0.94 | [34] 0.989 | [35] 0.71 | [36] 0.841 | [37] 0.977 | [38] 0.897 | [39] 0.911 | [40] 0.987 | [41] 0.93 | [43] 0.926 | [44] 0.904 | [45] 0.837 | [46] 0.994 | [47] 0.916 | [48] 0.988 | [49] 1 | [50] 0.919 | [51] 0.986 | [53] 0.988 | [54] 0.997 | [55] 0.923 | [56] 0.994 | [57] 0.916 | [58] 0.931 | [59] 0.885 | [60] 0.749 | [61] 0.986 | [62] 0.836 | [63] 0.717 | [64] 0.78 | [65] 0.99 | [67] 0.988 | [68] 0.984 | [69] 0.974 | [70] 0.99 | [71] 0.991
active: [26] 0.582 | [42] 0.819 | [52] 0.384 | [66] 0.845

CCOC(=O)c1c(SC)[nH]c2c(C(F)(F)F)cccc2c1=O
inactive: locus YAL013W, strain DEP1, stronger effect = lower value 0.996 | locus YBR229C, strain ROT2, stronger effect = lower value 0.991 | [8] 0.99 | locus YDL134C, strain PPH21, stronger effect = lower value 0.959 | locus YDR150W, strain NUM1, stronger effect = lower value 0.939 | locus YEL061C, strain CIN8, stronger effect = lower value 1.02 | locus YGR078C, strain PAC10, stronger effect = lower value 0.998 | locus YGR229C, strain SMI1, stronger effect = lower value 0.989 | [26] 0.975 | locus YHR087W, strain rtc3, stronger effect = lower value 0.975 | locus YJR043C, strain POL32, stronger effect = lower value 0.982 | locus YJR075W, strain HOC1, stronger effect = lower value 0.992 | locus YKL190W, strain CNB1, stronger effect = lower value 1 | locus YLR039C, strain RIC1, stronger effect = lower value 0.917 | locus YLR058C, strain SHM2 (second series), stronger effect = lower value 1 | locus YLR085C, strain ARP6, stronger effect = lower value 0.977 | locus YLR262C, strain YPT6, stronger effect = lower value 0.997 | locus YML094W, strain GIM5, stronger effect = lower value 0.986 | locus YMR219W, strain ESC1, stronger effect = lower value 1 | locus YMR263W, strain SAP30, stronger effect = lower value 1.03 | locus YNL153C, strain GIM3, stronger effect = lower value 0.986 | locus YNL298W, strain CLA4 (second series), stronger effect = lower value 1.01 | locus YNL322C, strain KRE1, stronger effect = lower value 1 | locus YNR030W, strain Alg12, stronger effect = lower value 0.977 | locus YPL055C, strain LGE1, stronger effect = lower value 0.936 | locus YPL241C, strain CIN2, stronger effect = lower value 0.982 | locus YPR135W, strain CTF4, stronger effect = lower value 0.927

N/C(CSc1ccc(Cl)cc1)=N/OC(=O)c1ccc(C(F)(F)F)cc1
active: [1] 0.853 | [2] 0.895 | [3] 0.89 | [4] 0.889 | [5] 0.874 | [6] 0.893 | [7] 0.847 | [8] 0.867 | [9] 0.881 | [10] 0.886 | [13] 0.87 | [14] 0.867 | [18] 0.841 | [19] 0.853 | [21] 0.766 | [22] 0.86 | [26] 0.422 | [30] 0.876 | [34] 0.889 | [40] 0.885 | [42] 0.619 | [46] 0.866 | [48] 0.855 | [49] 0.892 | [53] 0.874 | [54] 0.872 | [56] 0.877 | [61] 0.9 | [65] 0.892 | [66] 0.647 | [67] 0.886 | [68] 0.875 | [69] 0.855 | [70] 0.862 | [71] 0.85
inactive: [11] 0.798 | [12] 0.912 | [15] 0.798 | [16] 0.774 | [17] 0.853 | [20] 0.908 | [23] 0.816 | [24] 0.838 | [25] 0.805 | [27] 0.739 | [28] 0.788 | [29] 0.604 | [31] 0.7 | [32] 0.889 | [33] 0.826 | [35] 0.687 | [36] 0.651 | [37] 0.953 | [38] 0.826 | [39] 0.863 | [41] 0.859 | [43] 0.822 | [44] 0.761 | [45] 0.852 | [47] 0.836 | [50] 0.836 | [51] 0.9 | [52] 0.82 | [55] 0.786 | [57] 0.852 | [58] 0.803 | [59] 0.845 | [60] 0.791 | [62] 0.807 | [63] 0.811 | [64] 0.786
